Measured values published in PubChem BioAssay (NCI).
This is part of a sample that, as a whole, favours compounds with a hit. Of some 83,000 tested, about 20% had one in any assay.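 Treatment: one concentration, 48 hours, 96-well format. Scoring: percent growth, with anything below 10 considered active.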

Legend:
Assay in all cases: NCI-60 one-dose screen, 48 h (100 = growth as untreated, 0 = no growth, -100 = all killed)
[1] = tested on: HCT-15 colon; settings: 10 µM
[2] = tested on: HT29 colon; settings: 10 µM
[3] = tested on: SNB-19 CNS; settings: 10 µM
[4] = tested on: U251 CNS; settings: 10 µM
[5] = tested on: PC-3 prostate; settings: 10 µM
[6] = tested on: SK-MEL-5 melanoma; settings: 10 µM
[7] = tested on: UACC-62 melanoma; settings: 10 µM unless noted
[8] = tested on: LOX IMVI melanoma; settings: 10 µM
[9] = tested on: SK-MEL-28 melanoma; settings: 10 µM
[10] = tested on: SK-MEL-2 melanoma; settings: 10 µM
[11] = tested on: EKVX NSCLC; settings: 10 µM
[12] = tested on: SN12C renal; settings: 10 µM
[13] = tested on: UO-31 renal; settings: 10 µM
[14] = tested on: TK-10 renal; settings: 10 µM unless noted
[15] = tested on: ACHN renal; settings: 10 µM
[16] = tested on: CAKI-1 renal; settings: 10 µM
[17] = tested on: A498 renal; settings: 10 µM
[18] = tested on: CCRF-CEM leukemia; settings: 10 µM
[19] = tested on: MOLT-4 leukemia; settings: 10 µM

Measured: growth

c1ncc2[nH]cnc2n1
inactive: [1] 87.2% | [2] 92.3% | [3] 102% | [4] 103% | [5] 86.3% | [6] 97.1% | [7] 91.9% | [8] 103% | [9] 100% | [10] 84.6% | [11] 126% | [12] 97.1% | [13] 83.5% | [14] 103% | [15] 95.1% | [16] 94.8% | [17] 79.1% | [18] 88.7% | [19] 80.8%

CC(C)=NNc1ccc([N+](=O)[O-])cc1[N+](=O)[O-]
inactive: [1] 62.3% | [2] 91.8% | [3] 98.3% | [4] 92.9% | [5] 87.3% | [6] 102% | [7] 65.1% | [8] 77.6% | [9] 111% | [10] 113% | [11] 74% | [12] 84.4% | [13] 61.3% | [14] 96.9% | [15] 64.8% | [16] 53.9% | [17] 74.5% | [18] 42.2%

CC1CCCC(CC(N)=O)CC1 (configuration not stated)
inactive: [1] 107% | [2] 85% | [3] 110% | [4] 99.7% | [5] 78.8% | [6] 103% | [7] 104% | [8] 101% | [9] 119% | [10] 109% | [11] 107% | [12] 107% | [13] 91% | [14] 94.2% | [15] 103% | [16] 93.4% | [18] 90.4% | [19] 101%

O=C(CC(=O)c1ccccc1O)c1ccccc1
inactive: [1] 74.4% | [2] 87.8% | [3] 86.9% | [4] 63.3% | [5] 92.6% | [6] 77.6% | [7] 91% | [8] 76.9% | [9] 99.3% | [10] 131% | [11] 76.8% | [12] 85.7% | [13] 87.3% | [14] 87.8% | [15] 99% | [16] 92.2% | [17] 98.6%

O=C(Nc1cc(-c2ccccc2)[nH]n1)c1ccc(Cl)cc1
inactive: [1] 61.4% | [2] 67.2% | [3] 65.2% | [4] 70.2% | [5] 75.9% | [6] 87.6% | [7] 79.7% | [8] 89.5% | [9] 117% | [10] 78% | [11] 101% | [12] 84.1% | [13] 59.1% | [14] 66.6% | [15] 60.8% | [16] 76.3% | [17] 78.6% | [18] 62% | [19] 85.2%

C#C[C@H]1CCCCCC1O (some centres not stated)
inactive: [1] 114% | [2] 107% | [3] 106% | [4] 99.7% | [5] 90.1% | [6] 98.1% | [7] 100% | [8] 97% | [9] 122% | [10] 101% | [11] 104% | [12] 101% | [13] 97.1% | [14] 109% | [15] 116% | [16] 101% | [17] 99.3% | [18] 97.1% | [19] 98.4%

CCOc1ccc(/C=C/C(=O)c2ccccc2)cc1
inactive: [1] 92.4% | [2] 96.1% | [3] 92.2% | [4] 86.7% | [5] 73.7% | [6] 99.6% | [7] 88.9% | [8] 93.5% | [9] 100% | [10] 91.9% | [11] 107% | [12] 95.7% | [13] 84% | [14] 97.6% | [15] 108% | [17] 88.8% | [18] 55.9% | [19] 77.6%

COC(=O)/C=C\C(=O)OC
inactive: [1] 107% | [2] 103% | [3] 109% | [4] 105% | [5] 93.1% | [6] 106% | [7] 101% | [8] 102% | [9] 112% | [10] 114% | [11] 122% | [12] 102% | [13] 81.1% | [14] 109% | [15] 113% | [16] 112% | [17] 104% | [18] 110% | [19] 87.8%
